# Assay results: PubChem BioAssay AID1159580 (chemical genetic matrix, 2015)
# The campaign covered roughly 5,500 compounds. About 2,000 (36%) were called active. Another 18% or so got no clear call; they are omitted. The list shows a part of the results. Values without a mark were called inactive. Rule as the data show it: active = normalized growth mostly below about 0.91 (no sharp cut-off); inconclusive = no clear call, values can overlap the other calls; inactive = mostly above about 0.92.
# Assay: chemical genetic growth profiling, strain panel (AID 1159580);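 also: tested at 20 µM; growth read once vehicle control cultures reached saturation at 30 °C; 1 = growth at the plate median or of vehicle wells; lower values mean less growth of the strain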
# Details: S. cerevisiae deletion strains, growth OD
smiles,measurement,setting,value
C[C@@H]1OC(O[C@H]2[C@H](OC(=O)[C@]34CCC(C)(C)CC3C3=CCC5[C@@]6(C)CC[C@H](OC7O[C@@H](C)[C@H](O[C@@H]8OC[C@@H](O)[C@H](O)[C@H]8O)[C@@H](O)[C@H]7O)C(C)(C)C6CC[C@@]5(C)[C@]3(C)CC4O)OC[C@H](O)[C@H]2O)[C@H](O)[C@H](O)[C@H]1O[C@@H]1O[C@H](CO)[C@@H](O)[C@H](O)[C@H]1O (some centres not stated),normalized growth,"locus YBR021W, strain FUR4, stronger effect = lower value",0.963
same,normalized growth,"locus YBR229C, strain ROT2, stronger effect = lower value",0.967
same,normalized growth,"locus YCL029C, strain bik1, stronger effect = lower value",1.01
same,normalized growth,"locus YDL035C, strain GPR1, stronger effect = lower value",0.785 (active)
same,normalized growth,"locus YDL074C, strain BRE1, stronger effect = lower value",0.885
same,normalized growth,"locus YDL101C, strain DUN1, stronger effect = lower value",0.984
same,normalized growth,"locus YDL134C, strain PPH21, stronger effect = lower value",0.883 (active)
same,normalized growth,"locus YDL185W, strain tfp1, stronger effect = lower value",0.974
same,normalized growth,"locus YDL192W, strain arf1, stronger effect = lower value",0.825 (active)
same,normalized growth,"locus YDR101C, strain arx1, stronger effect = lower value",0.985
same,normalized growth,"locus YDR162C, strain NBP2, stronger effect = lower value",0.0581 (active)
same,normalized growth,"locus YDR318W, strain mcm21, stronger effect = lower value",0.917
same,normalized growth,"locus YDR388W, stronger effect = lower value",0.918 (active)
same,normalized growth,"locus YDR502C, strain sam2, stronger effect = lower value",0.936
same,normalized growth,"locus YEL061C, strain CIN8, stronger effect = lower value",0.95
same,normalized growth,"locus YER110C, stronger effect = lower value",0.996
same,normalized growth,"locus YER155C, strain BEM2, stronger effect = lower value",1.12 [resistant] (active)
same,normalized growth,"locus YER167W, strain BCK2, stronger effect = lower value",0.895 (active)
same,normalized growth,"locus YGL078C, strain dbp3, stronger effect = lower value",0.929
same,normalized growth,"locus YGL086W, strain mad1, stronger effect = lower value",0.977
same,normalized growth,"locus YGL248W, strain PDE1, stronger effect = lower value",0.993
same,normalized growth,"locus YGR135W, strain pre9, stronger effect = lower value",0.978
same,normalized growth,"locus YGR252W, strain gcn5, stronger effect = lower value",0.934
same,normalized growth,"locus YHR030C, strain SLT2, stronger effect = lower value",0.323 (active)
same,normalized growth,"locus YHR079C, strain IRE1 (second series), stronger effect = lower value",0.975
same,normalized growth,"locus YHR094C, strain hxt1, stronger effect = lower value",0.982
same,normalized growth,"locus YHR129C, strain ARP1, stronger effect = lower value",0.923
same,normalized growth,"locus YHR200W, strain rpn10, stronger effect = lower value",0.974
same,normalized growth,"locus YIL066C, strain RNR3, stronger effect = lower value",0.912
same,normalized growth,"locus YIL073C, strain SPO22, stronger effect = lower value",0.936
same,normalized growth,"locus YIL125W, strain kgd1, stronger effect = lower value",0.958
same,normalized growth,"locus YIR030C, strain dcg1, stronger effect = lower value",0.969
same,normalized growth,"locus YJL095W, strain BCK1, stronger effect = lower value",0.33 (active)
same,normalized growth,"locus YJL134W, strain LCB3, stronger effect = lower value",1.04
same,normalized growth,"locus YJL168C, strain set2, stronger effect = lower value",1.01
same,normalized growth,"locus YJL187C, strain SWE1 (second series), stronger effect = lower value",0.925
same,normalized growth,"locus YJR043C, strain POL32, stronger effect = lower value",0.858
same,normalized growth,"locus YJR075W, strain HOC1, stronger effect = lower value",0.957
same,normalized growth,"locus YKL009W, strain mrt4, stronger effect = lower value",0.876 (active)
same,normalized growth,"locus YKL068W, stronger effect = lower value",0.949
same,normalized growth,"locus YKL085W, strain MDH1 (second series), stronger effect = lower value",0.904 (active)
same,normalized growth,"locus YKL085W, strain MDH1, stronger effect = lower value",0.904 (active)
same,normalized growth,"locus YKR001C, strain vps1, stronger effect = lower value",0.721 (active)
same,normalized growth,"locus YLR039C, strain RIC1, stronger effect = lower value",0.842
same,normalized growth,"locus YLR058C, strain SHM2, stronger effect = lower value",0.972
same,normalized growth,"locus YLR102C, strain apc9, stronger effect = lower value",0.982
same,normalized growth,"locus YLR262C, strain YPT6, stronger effect = lower value",0.709
same,normalized growth,"locus YLR268W, strain sec22, stronger effect = lower value",0.966
same,normalized growth,"locus YLR330W, strain CHS5, stronger effect = lower value",0.993
same,normalized growth,"locus YLR342W, strain FKS1 (second series), stronger effect = lower value",0.927
same,normalized growth,"locus YLR371W, strain rom2, stronger effect = lower value",0.714 (active)
same,normalized growth,"locus YLR418C, strain cdc73, stronger effect = lower value",0.745 (active)
same,normalized growth,"locus YML016C, strain PPZ1, stronger effect = lower value",1
same,normalized growth,"locus YML032C, strain rad52, stronger effect = lower value",0.824 (active)
same,normalized growth,"locus YML124C, strain tub3, stronger effect = lower value",0.993
same,normalized growth,"locus YMR078C, strain ctf18, stronger effect = lower value",0.987
same,normalized growth,"locus YMR223W, strain ubp8, stronger effect = lower value",0.895 (active)
same,normalized growth,"locus YMR307W, strain GAS1, stronger effect = lower value",0.212 (active)
same,normalized growth,"locus YNL067W, strain RPL9B, stronger effect = lower value",0.983
same,normalized growth,"locus YNL128W, strain TEP1, stronger effect = lower value",0.887
same,normalized growth,"locus YNL153C, strain GIM3, stronger effect = lower value",0.958
same,normalized growth,"locus YNL233W, strain BNI4, stronger effect = lower value",0.997
same,normalized growth,"locus YNL250W, strain rad50, stronger effect = lower value",0.891 (active)
same,normalized growth,"locus YNL271C, strain bni1, stronger effect = lower value",1
same,normalized growth,"locus YNL298W, strain CLA4, stronger effect = lower value",0.838 (active)
same,normalized growth,"locus YNL307C, strain MCK1, stronger effect = lower value",0.991
same,normalized growth,"locus YNR052C, strain pop2, stronger effect = lower value",0.815 (active)
same,normalized growth,"locus YOL012C, strain htz1",2.15 [resistant] (active)
same,normalized growth,"locus YOL147C, strain pex11, stronger effect = lower value",0.986
same,normalized growth,"locus YOR061W, strain CKA2, stronger effect = lower value",0.59 (active)
same,normalized growth,"locus YOR069W, strain VPS5, stronger effect = lower value",1.01
same,normalized growth,"locus YOR136W, strain idh2, stronger effect = lower value",0.951
same,normalized growth,"locus YOR144C, strain elg1, stronger effect = lower value",0.982
same,normalized growth,"locus YOR184W, strain ser1, stronger effect = lower value",0.79 (active)
same,normalized growth,"locus YOR316C, strain cot1, stronger effect = lower value",0.984
same,normalized growth,"locus YPL055C, strain LGE1, stronger effect = lower value",0.841
same,normalized growth,"locus YPL241C, strain CIN2, stronger effect = lower value",0.989
same,normalized growth,"locus YPR119W, strain clb2, stronger effect = lower value",0.988
same,normalized growth,"locus YPR141C, strain kar3, stronger effect = lower value",0.981
same,normalized growth,"locus YPR163C, strain tif3, stronger effect = lower value",0.935
same,normalized growth,"locus YPR167C, strain met16, stronger effect = lower value",0.861 (active)
same,normalized growth,"strain wtn01, stronger effect = lower value",0.955
